From PubChem BioAssay AID1259251 (The Scripps Research Institute Molecular Screening Center, 2017) come the findings set out here.

The campaign covered roughly 30,000 compounds. About 580 (1.9%) were called active. Rule as the data show it: active = inhibition above about 43%; inactive = the rest. What follows is part of a selection rich in actives, with near analogues and random picks from the rest.

Serine/threonine-protein kinase ULK1 (Homo sapiens), sequence (O75385 whole entry, looked up): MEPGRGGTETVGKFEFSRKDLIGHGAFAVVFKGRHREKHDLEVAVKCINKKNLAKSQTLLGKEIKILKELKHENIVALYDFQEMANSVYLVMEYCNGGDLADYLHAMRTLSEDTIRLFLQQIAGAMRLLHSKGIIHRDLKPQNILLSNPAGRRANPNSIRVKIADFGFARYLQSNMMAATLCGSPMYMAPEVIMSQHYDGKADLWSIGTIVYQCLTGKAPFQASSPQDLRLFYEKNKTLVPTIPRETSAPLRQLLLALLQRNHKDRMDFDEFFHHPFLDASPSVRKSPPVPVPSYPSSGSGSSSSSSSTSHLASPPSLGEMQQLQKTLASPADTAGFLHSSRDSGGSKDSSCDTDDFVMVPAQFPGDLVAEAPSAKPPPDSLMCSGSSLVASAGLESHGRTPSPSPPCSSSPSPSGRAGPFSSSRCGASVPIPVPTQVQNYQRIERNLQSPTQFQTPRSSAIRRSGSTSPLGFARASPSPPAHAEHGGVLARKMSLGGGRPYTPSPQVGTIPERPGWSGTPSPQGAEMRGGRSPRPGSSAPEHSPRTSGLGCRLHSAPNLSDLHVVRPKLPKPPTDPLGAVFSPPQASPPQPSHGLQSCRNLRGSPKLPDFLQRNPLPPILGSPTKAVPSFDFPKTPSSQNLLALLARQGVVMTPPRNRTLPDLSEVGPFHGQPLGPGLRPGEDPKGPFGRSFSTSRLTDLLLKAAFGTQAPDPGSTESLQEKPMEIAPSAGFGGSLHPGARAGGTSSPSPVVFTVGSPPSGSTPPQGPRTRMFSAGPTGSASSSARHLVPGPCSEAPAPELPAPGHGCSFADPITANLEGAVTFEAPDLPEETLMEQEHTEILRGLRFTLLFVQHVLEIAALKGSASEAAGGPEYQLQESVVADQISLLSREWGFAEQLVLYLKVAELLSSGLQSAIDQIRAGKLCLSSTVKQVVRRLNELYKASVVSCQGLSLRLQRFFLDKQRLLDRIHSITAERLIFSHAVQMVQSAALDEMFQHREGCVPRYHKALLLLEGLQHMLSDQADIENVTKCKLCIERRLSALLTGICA

This experiment concerns the target Serine/threonine-protein kinase ULK1 (Homo sapiens) (UniProt O75385). The experiment can be described thus: inhibition of human autophagy kinase ULK1 – biochemical, AlphaScreen, primary screen (AID 1259251).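 Also: 0% = median of compound wells and 100% = no enzyme.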 To be noted: AlphaScreen Atg13 phosphorylation by ULK1, luminescence; at 5.96 µM; active compounds read high. A general note: In Alpha technology, singlet oxygen from a donor bead excites a nearby acceptor bead.
Take `Cc1ccc(-c2ncn(-c3ccc(Nc4nccc(-c5cc(C#N)cc(N6CCCC(O)C6)c5)n4)cc3)n2)cn1` (configuration not stated): the inhibition is 0.75% (inactive).

Take `COc1cccc(CNC(=O)Nc2ccc(-c3cn[nH]c3)cc2OC2CCC(O)C2)c1` (configuration not stated): the inhibition is 2.68% (inactive).

With `Cn1nccc1-c1cc(F)cc(-c2ccnc(Nc3ccc(-n4cnc(N5CCOCC5)n4)cc3)n2)c1`, the inhibition was 10.3% (inactive).

For `O=C(Oc1ccc([N+](=O)[O-])cc1)c1ccc2c(c1)C(=O)N(c1ccc([N+](=O)[O-])cc1)C2=O`, the inhibition was 8.64% (inactive).

Regarding `CC(C)(C)c1ccc(S(=O)(=O)NCc2nc(-c3ccncc3)n[nH]2)cc1`, the inhibition was 2.8% (inactive).

As for `O=C(NCCOc1ccccc1)c1ccc2nc(N3CCN(Cc4ccc5c(c4)OCO5)CC3)sc2c1`, the inhibition is 1.44% (inactive).

With `CC(C)n1cnc2c(NCCO)nc(Nc3ccc(C(F)(F)F)cc3)nc21`, the inhibition is -7.45% (inactive).

Take `COc1cc(NC(=O)c2ccnc(-c3c(C)noc3C)c2)cc(OC)c1OC`: the inhibition is 3.86% (inactive).

For `COc1cc(Nc2nc(NCc3cccc(C(F)(F)F)c3)c3ncn(C4CCCCC4)c3n2)cc(OC)c1OC`, the inhibition is -5.25% (inactive).

`O=C(c1ccc(Nc2nccc(-c3ccc4c(=O)[nH]c(C5CC5)nc4c3)n2)cc1)N1CCCC1`: the inhibition was 62.9% (active).

With `c1cc(-c2ocnc2-c2ncco2)cc(Nc2ccc(N3CCOCC3)cc2)n1`, the inhibition was -5.51% (inactive).

`C/C(CC(=O)NC1CCCC1)=N\NC(=O)COc1cccc(C)c1`: the inhibition is -34.7% (inactive).

In the case of `O=C(Nc1ccc(N2CCOCC2)cc1)c1ccc2nc(Nc3ccncc3)sc2c1`, the inhibition is 52.9% (active).

On to `COc1ccc(Oc2ncc(-c3ccc(OC)cc3)cn2)cc1`, for which the inhibition is -2.6% (inactive).

For `CC(C)(C)NC(=O)N1CCCN(c2ccc(S(C)(=O)=O)cc2)CC1`, the inhibition was 6.31% (inactive).

For the compound `COc1ccc(-c2nc3ncnc(NCCN4CCOCC4)c3[nH]2)cc1`, the inhibition was 0.53% (inactive).

Regarding `O=C(Nc1ccc2[nH]ncc2c1)[C@H]1C[C@@H](O)CN1C(=O)Cc1ccc(Br)cc1`, the inhibition is 5.77% (inactive).

As to `COc1ccc(Cl)cc1NC(=O)COc1cccc2c1OC(C)(C)C2`, the inhibition is -8.02% (inactive).

`CN(C)c1cccc(Nc2nc3ccc(C(=O)Nc4ccc(N5CCOCC5)cc4)cc3s2)c1`: the inhibition was 24.1% (inactive).

Consider `O=C(NCCO)c1cc(Nc2ccc3[nH]ncc3c2)ccn1`, for which the inhibition is -10.8% (inactive).

`Cn1cc(-c2ccc3cnc(Nc4ccc(-n5cnc(N6CCOCC6)n5)cc4)nc3c2-c2cnn(C)c2)cn1`: the inhibition was 51.5% (active).

As for `OCC1CCCN1c1nc(NC2CCN(Cc3ccccc3)CC2)c2ncn(Cc3ccc(C(F)(F)F)cc3)c2n1` (configuration not stated), the inhibition is -14.8% (inactive).

As for `CC(C)N(CCNc1ccnc(Nc2ncccn2)n1)C(C)C`, the inhibition was -7.14% (inactive).

Turning to `CCNc1ncc(C)c(NCCc2ccc(OC)cc2)n1`, the inhibition was -7.79% (inactive).

Turning to `CCN(CC)CCOc1ccc(Nc2cc(Nc3ccccc3C(=O)NC)c(C(F)(F)F)cn2)c(OC)c1`, the inhibition is 91.6% (active).

Take `COc1cccc(Nc2nccc(-c3ccc4c(=O)n(C5CC5)c(C)nc4c3)n2)c1`: the inhibition is 21.2% (inactive).

On to `O=C1CCCN1CCCNc1nc(Nc2cnccn2)nc2nc[nH]c12`, for which the inhibition was -13.6% (inactive).

As to `CN(C)c1cccc(Nc2cc(C(=O)NC3CC3)c3ccccc3n2)c1`, the inhibition was 4.11% (inactive).

For the compound `O=C(Nc1ccc(-c2cn[nH]c2)cc1)C1CCc2ccccc2O1` (configuration not stated), the inhibition was 12.4% (inactive).

For `COC(=O)c1ccc(C2Nc3c(C(=O)OC)cccc3C3C=CCC32)cc1` (configuration not stated), the inhibition was 7.56% (inactive).

`O=C1Cc2cc(Nc3cc(Nc4ccccn4)c(C(F)(F)F)cn3)ccc2N1`: the inhibition was 38.2% (inactive).

For `Fc1cnc(Nc2ccc(N3CCNCC3)cc2)cc1-n1cnc(Nc2ccccc2)n1`, the inhibition is 90.4% (active).

For `Cc1ncn(-c2ccc(Nc3ncc(-c4cnn(C)c4)c(-c4cnn(C)c4)n3)cc2)n1`, the inhibition is -7.3% (inactive).

Consider `c1ccc(-n2cnc(-c3ccnc(Nc4ccc(N5CCOCC5)cc4)c3)n2)cc1`, for which the inhibition was -3.17% (inactive).

As for `CCOc1ccccc1C1/C(=C(\O)c2ccc(OC)cc2C)C(=O)C(=O)N1CCN(C)C` (configuration not stated), the inhibition is -3.39% (inactive).

As to `CNC(=O)c1ccccc1Nc1nc(Nc2ccc(-n3cnc(-c4ccc(C)nc4)n3)cc2)ncc1Cl`, the inhibition was 8.9% (inactive).

For `CCN(C(=O)c1ccc(Br)cc1)c1ccccc1`, the inhibition was 2.64% (inactive).

Consider `Cc1cc(NCc2ccccc2)nc(N2CCN(Cc3ccc4c(c3)OCO4)CC2)n1`, for which the inhibition is -4.09% (inactive).

As to `Cc1cnc(-c2ccc(N3CCOCC3)nc2)nc1NCCN1CCOCC1`, the inhibition is 2.67% (inactive).

Take `CC(=O)c1cccc(-c2nc3c(Nc4ccc(N5CCOCC5)cc4)ncnc3n2C(C)C)c1`: the inhibition was 67.5% (active).

`COc1cc(Nc2nc(Nc3cc(OC)c(OC)c(OC)c3)c3[nH]cnc3n2)cc(OC)c1OC`: the inhibition is 16.2% (inactive).

Consider `COCCn1nnnc1C(c1cc2ccc(C)cc2[nH]c1=O)N1CCc2ccccc21` (configuration not stated), for which the inhibition was -5.34% (inactive).

On to `CNC(=O)c1ccccc1Nc1cc(Nc2ccc(N3CCOCC3)cc2OC)ncc1F`, for which the inhibition was 16.4% (inactive).

`CC(C)n1cnc2c(Nc3ccc(N4CCOCC4)cc3)nc(NC3CCC(O)CC3)nc21` (configuration not stated): the inhibition was 43.6% (active).

As for `Cc1cccc(C(=O)NCc2ccccc2)c1N1CCC2(CC1)OCCO2`, the inhibition was 4.05% (inactive).

As for `COc1ccc2c(c1)CC(C(=O)Nc1nc3ccc(-c4cn[nH]c4C)cc3s1)CO2` (configuration not stated), the inhibition was -7.18% (inactive).

For `CN(C)c1cccc(Nc2nc(NCCO)c3[nH]cnc3n2)c1`, the inhibition is 15.6% (inactive).

`COCCNc1cc(-c2ccc(F)cc2)nc(C)n1`: the inhibition is 0.77% (inactive).

In the case of `Cc1ncc2c(NCCCN3CCOCC3)nc3ccccc3n12`, the inhibition is 12.3% (inactive).

As to `COc1cc2nc(-c3csc4ccccc34)nc(Nc3ccc(Oc4ccccc4)cc3)c2cc1OC`, the inhibition was -36.4% (inactive).

For the compound `COc1cc(C(=O)N2CCOCC2)ccc1Nc1cc(NCc2cccc(S(C)(=O)=O)c2)c(C(F)(F)F)cn1`, the inhibition was -14.6% (inactive).

`Cc1ncccc1-c1ncn(-c2ccc(Nc3nccc(-c4cc(F)cc(N5CCOCC5)c4)n3)cc2)n1`: the inhibition is 5.38% (inactive).

On to `CCN(CC)CCNC(=O)c1ccc(Nc2cc(Nc3ccccc3C(=O)NC)c(C(F)(F)F)cn2)c(C)c1`, for which the inhibition was 88.5% (active).

On to `Cc1ccc(-c2ncn(-c3ccc(Nc4ncc(F)c(-c5cccc(N6CCOCC6)c5)n4)cc3)n2)cn1`, for which the inhibition is -16.4% (inactive).

For `Cn1c(Nc2nc(NC3CC3)c3ncn(C4CCCCC4)c3n2)nc2ccccc21`, the inhibition is 36.9% (inactive).

Consider `FC(F)(F)c1cccc(CNc2nc(Nc3ccc(N4CCOCC4)cc3)nc3c2ncn3-c2ccsc2)c1`, for which the inhibition was -6.13% (inactive).

With `N#Cc1cccc(-c2ccnc(Nc3ccc(N4CCOCC4)cc3)n2)c1`, the inhibition was 7.92% (inactive).

Turning to `CC(=O)Nc1ccc(Nc2ncnc3c2nc(-c2cccc(N)c2)n3C(C)C)cc1`, the inhibition was -4.82% (inactive).

As to `O=C(NCCc1cccnc1)c1ccc2c(c1)CC(c1nc3ccc(-c4cn[nH]c4)cc3c(=O)[nH]1)CO2` (configuration not stated), the inhibition is 1.53% (inactive).

For the compound `OCC1CCCN1c1nc2ncnc(NC3CC3)c2[nH]1` (configuration not stated), the inhibition was 1.11% (inactive).

In the case of `O=C(NC1CCN(Cc2ccccc2)CC1)c1cc(Cl)nc2ccccc12`, the inhibition was 2.89% (inactive).

For the compound `Fc1cc(-c2nc(Nc3ccc(CN4CCOCC4)cc3)ncc2F)cc(N2CCOCC2)c1`, the inhibition was 13.5% (inactive).

Regarding `COc1cccc(CNC(=O)Nc2ccc(-c3cn[nH]c3)cc2OC2CCNC2)c1` (configuration not stated), the inhibition was 55.8% (active).

As to `CC(=O)Nc1ccc2cnn(-c3cccc(C(=O)NCCN4CCOCC4)c3)c2c1`, the inhibition is -2.64% (inactive).

On to `Cc1nn(C)c(C)c1-c1cccc(C(=O)NCCN(C(C)C)C(C)C)n1`, for which the inhibition is -2.03% (inactive).

With `COc1ccc(CCNC(=O)c2cnc(-c3cccs3)s2)cc1`, the inhibition was -2.76% (inactive).

In the case of `CC(C)(C)c1nc(-c2cccc(NS(=O)(=O)c3c(F)cccc3F)c2F)c(-c2ccnc(N)n2)s1`, the inhibition is 66.2% (active).

For `Nc1nc(Nc2cnccn2)cc(NC2CCN(Cc3ccccc3)CC2)n1`, the inhibition was -0.08% (inactive).

With `c1ccc(CN2CCC(Nc3nc(Nc4ccc(N5CCOCC5)cc4)c4ncn(C5CCCCC5)c4n3)CC2)cc1`, the inhibition was 50.8% (active).

Turning to `CN1CCc2nc(NC(=O)c3ccc(Cl)cc3Cl)sc2C1`, the inhibition is -7.21% (inactive).

With `CC(=O)Nc1ccc(Nc2ncnc3nc(N4CCOCC4)[nH]c23)cc1`, the inhibition was -7.72% (inactive).

`COc1cccc(CN(CCN(C)C)C(=O)c2cn3cc(-c4ccnc(N)n4)ccc3n2)c1`: the inhibition is 0.96% (inactive).

For the compound `c1cncc(Nc2nccc(Nc3ccc(N4CCOCC4)cc3)n2)c1`, the inhibition was 10% (inactive).

For `Cc1nc(C)n(-c2ccc(Nc3ncc4ccc(-c5cnn(C)c5)cc4n3)cc2)n1`, the inhibition was 75.2% (active).

With `CC(=O)c1cccc(-c2nccc(Nc3ccccc3)n2)c1`, the inhibition is -2.99% (inactive).

With `COc1cc(Nc2cc(N3CCN(Cc4ccc5c(c4)OCO5)CC3)ncn2)cc(OC)c1OC`, the inhibition is -5.38% (inactive).

For `c1coc(-c2ccc3cnc(Nc4ccc(-n5cnc(N6CCOCC6)n5)cc4)nc3c2)n1`, the inhibition was 3.23% (inactive).

For the compound `O=C(CNS(=O)(=O)c1ccc(Cl)cc1)OCC(=O)c1ccccc1`, the inhibition is 14.9% (inactive).

For the compound `CC(=O)Nc1ccc(NC(=O)c2ccc(-c3ccc(C(N)=O)cc3)s2)cc1`, the inhibition was -5.71% (inactive).

For `CC(=O)Nc1ccc(Nc2nc(Nc3ccccn3)ncc2C)cc1`, the inhibition is 8.71% (inactive).

Turning to `CC(C)c1nc2ccc(-c3cn[nH]c3)cc2c(=O)[nH]1`, the inhibition is 69% (active).

For the compound `CCN(CC)CCNC(=O)c1cc(S(C)(=O)=O)ccc1OC`, the inhibition is 13% (inactive).

Regarding `CNC(=O)c1cc(F)ccc1Nc1cc(Nc2ccc3nc[nH]c3c2)ncc1C(F)(F)F`, the inhibition is 3.83% (inactive).

In the case of `O=C(NCc1cccnc1)c1cccc(Nc2ccc(N3CCOCC3)cc2)n1`, the inhibition was 5.75% (inactive).

With `Cn1nnnc1-c1ccc(Nc2nccc(-c3ccc(N4CCC(O)CC4)c(C#N)c3)n2)cc1`, the inhibition was 64.2% (active).

With `COc1cc(Nc2cc(-c3nocc3-c3cnn(C)c3)ccn2)ccc1N1CCOCC1`, the inhibition was -3.85% (inactive).

On to `c1ccc(CN2CCC(Nc3ccnc(NC4CCN(Cc5ccccc5)CC4)n3)CC2)cc1`, for which the inhibition was -6.32% (inactive).

On to `Cc1noc(C)c1-c1nc(N)c2ncn(-c3ccccc3)c2n1`, for which the inhibition is 29.2% (inactive).

For the compound `O=C(NCc1nc2ccccc2[nH]1)c1csc(Nc2cnccn2)n1`, the inhibition was 46.6% (active).

In the case of `COc1cc(OC)nc(Oc2ccccc2/C=N/N(C)C(N)=S)n1`, the inhibition was 10.3% (inactive).

Take `CNC(=O)c1cc(F)ccc1Nc1cc(Nc2ccc(NC(C)=O)cn2)ncc1C(F)(F)F`: the inhibition is 89% (active).

As to `Cc1cc(NCc2cccc(C(F)(F)F)c2)nc(NC2CCC(O)CC2)n1` (configuration not stated), the inhibition is -8.27% (inactive).

As to `Cc1nc(C)n(-c2ccc(Nc3cc(-n4ccnn4)ccn3)cc2)n1`, the inhibition is -1.71% (inactive).

For the compound `COc1cccc(CN(CCN(C)C)C(=O)c2c3ccc(-c4cn[nH]c4)cc3nn2CC2CC2)c1`, the inhibition is -4.47% (inactive).

As for `CCOC(=O)c1cc[n+](CC(=O)c2ccc(NC(=O)c3ccccc3)cc2)cc1`, the inhibition was 3.76% (inactive).

With `O=C(Nc1nc2c(s1)CN(Cc1ccccc1)CC2)c1cc(Cl)ccc1Cl`, the inhibition is -4.96% (inactive).

Take `CC(=O)Nc1ccc(Nc2cc(Nc3ccccn3)nc(N)n2)cc1`: the inhibition was -21.9% (inactive).

Broadly, the inhibition is the relative decrease from the control value, in per cent.
